# Experimental data taken from article PMC6919601, “Identification of Plasmodium dipeptidyl aminopeptidase allosteric inhibitors by high throughput screening” (PLoS ONE, 2019).
# Hit rate of the full screen: of about 110,000 compounds, about 230 (0.21%) showed an effect of 50% or more. This is one part of a sample in which strong results are shown more often than they occur.
# Target: DPAP1 (Plasmodium falciparum, UniProt Q8IIJ9)
# Assay: primary screen, percent inhibition; read by cleavage of a fluorogenic dipeptide substrate; higher = more effect of the substance
# Design: species or system P. falciparum D10 trophozoite lysates; single well
# 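Note: 30 min substrate incubation versus DMSO and 10 µM JCP410 controls.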
# DPAP1, sequence (Q8IIJ9 whole entry, looked up): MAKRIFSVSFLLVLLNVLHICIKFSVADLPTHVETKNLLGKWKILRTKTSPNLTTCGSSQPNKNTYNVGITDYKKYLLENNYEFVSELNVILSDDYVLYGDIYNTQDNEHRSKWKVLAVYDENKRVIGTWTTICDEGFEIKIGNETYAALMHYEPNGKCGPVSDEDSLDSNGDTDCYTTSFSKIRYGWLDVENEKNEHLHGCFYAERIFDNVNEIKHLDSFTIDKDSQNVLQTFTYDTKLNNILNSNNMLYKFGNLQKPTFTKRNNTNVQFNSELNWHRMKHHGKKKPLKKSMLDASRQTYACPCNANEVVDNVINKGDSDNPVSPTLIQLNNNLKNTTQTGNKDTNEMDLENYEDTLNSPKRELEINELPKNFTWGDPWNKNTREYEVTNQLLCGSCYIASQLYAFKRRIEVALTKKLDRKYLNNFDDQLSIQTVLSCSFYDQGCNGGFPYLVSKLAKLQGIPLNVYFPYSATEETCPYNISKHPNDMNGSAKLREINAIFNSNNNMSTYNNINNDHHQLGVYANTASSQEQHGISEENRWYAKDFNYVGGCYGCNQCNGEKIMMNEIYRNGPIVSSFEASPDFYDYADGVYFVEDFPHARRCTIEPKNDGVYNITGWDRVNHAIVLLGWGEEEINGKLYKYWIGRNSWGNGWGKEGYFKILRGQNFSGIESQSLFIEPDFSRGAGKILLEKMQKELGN
row,SMILES,% Inhibition @ 10 uM
1,COc1ccccc1-n1cc(-c2ccccc2)nc1S,58.6%
2,Cn1cc(CC(=O)NCc2ccccn2)c2ccccc21,87.4%
3,COc1ccc2c(c1)CCC1C2=NN(/C(C)=C/C(C)=O)C1c1ccc([N+](=O)[O-])cc1 (stereo not drawn),4.54%
4,COC(=O)c1cc2c(C)nn(-c3ccccc3)c2s1,4.7%
5,COc1ccc2cc3cc(C(=O)N(C)Cc4ccccc4)sc3nc2c1,0.402%
6,CCOc1ccc(C(=O)CCNC(CC(=O)O)C(=O)O)cc1 (stereo not drawn),42.3%
7,CC(C)CCNC(=O)c1noc2c1COc1ccccc1-2,88.5%
8,COc1ccccc1-c1c(C)c(CC(C)C)nc(N)c1C#N,0.5%
9,COCCNC(=O)c1noc2c1COc1ccc(C)cc1-2,-3.77%
10,CC(C)Oc1ccc(C(=O)CCNC(C(=O)O)C(C)C)cc1 (stereo not drawn),59.7%
11,CSC1=C(C#N)C(C)C2=C(O)CC(C)(C)CC2=N1 (stereo not drawn),2.76%
12,Cc1cc(/C=C2/C(=N)N3C(=NC2=O)SN=C3S(=O)(=O)C(C)C)c(C)n1Cc1ccccc1,-7.21%
13,Cc1nnc(N2CCC(C(=O)NCCc3ccc(Cl)cc3)CC2)c2nn(-c3ccccc3)c(C)c12,0.58%
14,O=C(CC1(O)C(=O)Nc2ccc(Br)cc21)c1ccc2ccccc2c1 (stereo not drawn),4.03%
15,CC(C(=O)O)c1cc(C(=O)c2ccccc2)sc1-c1ccccc1 (stereo not drawn),6.08%
16,Cc1nc(SCC(=O)O)c(C#N)c(C)c1C,72.9%
17,COc1cc(-c2nnc3sc(-c4ccc(C)c(C)c4)nn23)cc(OC)c1OC,29.8%
18,Cc1cccc(NC(=O)CSc2nc(-c3cccs3)cc(C(F)(F)F)c2C#N)n1,18.3%
19,CC(=O)C1=C(C)OC(N)=C(C#N)C1c1ccccc1[N+](=O)[O-] (stereo not drawn),-1.29%
20,COc1ccc(-c2cc(-c3ccc(OC)cc3)c3c(N)c(C(N)=O)sc3n2)cc1,19.8%
21,CCOc1cc(C2c3c(-c4ccccc4O)n[nH]c3C(=O)N2Cc2ccco2)ccc1O (stereo not drawn),52.6%
22,COc1ccc(C(=O)N2CCN(C(=O)c3ccc(OC)cc3)CC2)cc1,-1.61%

row,SMILES,% Inhibition @ 10 uM
1,CCN(CC)CCCNc1cnnc2c(Cl)cccc12,-4.4%
2,Cc1nn(-c2ccccc2)c2sc(-c3nnc(S)o3)cc12,64.9%
3,Cc1ccc(C2CC(=O)N3CN(CCc4ccccc4)CSC3=C2C#N)cc1 (stereo not drawn),64%
4,COCCN1C(=O)/C(=C/c2cccc(C)c2)S/C1=N\c1ccccc1,64.4%
5,O=C(NC1CCCC1)c1ccc(Cl)c([N+](=O)[O-])c1,-4.91%
6,CCCN1CCN(C(=O)Cn2cccc2C(=O)c2ccccc2)CC1,1.15%
7,COc1ccc2ccccc2c1C1CC(=O)N2CN(Cc3ccccc3)CSC2=C1C#N (stereo not drawn),35.8%
8,Cn1c2ccccc2c2cnn(CC(=O)N3CCN(c4ccccn4)CC3)c(=O)c21,4.53%
9,CCC1(C)Cc2c(sc3nc(SC)nc(O)c23)CO1 (stereo not drawn),8.9%
10,Cc1cc(C)c2c(n1)SCC(=O)N2CC(=O)NCc1cccc(Cl)c1,-6.01%
11,CCC(C)N(CCNC(=O)c1c2c(nc3ccccc13)C(=O)N(C1CCCCC1)C2)Cc1ccco1 (stereo not drawn),2.48%
12,Cc1nnc(NC(=O)CSc2nnc(CNC(=O)c3cccs3)o2)s1,-3.39%
13,Cc1ccc2nc(O)c3cc(C(=O)NCCc4ccsc4)sc3c2c1,1.72%
14,COc1cc(C)c2c(=O)c(Oc3ccccc3)c(C(F)(F)F)oc2c1,-5.69%
15,CCOC(=O)c1c(C)nc(C)c(C(=O)OCC)c1-c1ccccc1,1.57%
16,O=C(NCC(=O)N1CCOCC1)c1ccccc1,15.6%
17,CC(C)c1nc2ccccc2n1Cc1ccccc1F,1.12%
18,COc1ccc(-n2c(=S)[nH]c3sc4c(c3c2=O)CCCCC4)cc1,12.4%
19,CC1C(C#N)=C(N)SC(N)=C1C#N,67.5%
20,Cc1sc2s[n+](CCCS(=O)(=O)O)c(C)c2c1C,-1.33%
21,CC1(c2ccccc2)CC(C)(C)N(C(=O)/C=C/c2ccccc2)c2ccccc21 (stereo not drawn),0.467%
22,O=C(CSc1nc2ccccc2o1)N1CCN(c2nnc(-c3ccccc3)c3ccccc23)CC1,2.46%

row,SMILES,% Inhibition @ 10 uM
1,O=C(Nc1ccc(Br)cn1)c1cc2n(n1)C(C(F)(F)F)CC(c1ccccc1)N2 (stereo not drawn),50.4%
2,CCOc1ccc(C(=O)CCNC(C(=O)O)C(C)CC)cc1 (stereo not drawn),71%
3,Nn1c(S)nnc1-c1ccccc1,1.63%
4,Cc1ccc(S(=O)(=O)Nc2nnc(C)s2)cc1,-1.77%
5,CC1=C(C#N)C(c2ccccc2)C2=C(O)CC(C)(C)CC2=N1 (stereo not drawn),2.41%
6,c1ccc(CC2CCN(c3ncnc4sc5c(c34)CCCC5)CC2)cc1,2.92%
7,Cc1cc2c(c(S)n1)C(=O)O/C2=C\c1c[nH]nc1-c1ccc(F)cc1,26%
8,CCc1c(C)sc(NC(=O)Cc2ccc(OC)c(OC)c2)c1C(N)=O,16.2%
9,C(=C\c1ccccc1)/CN1CCN(C2CCN(Cc3ccccc3)CC2)CC1,1.88%
10,Cc1nc2scc(C)n2c(=O)c1S(=O)(=O)NC1CCN(Cc2ccccc2)CC1,-3.32%
11,N#CC1=C2SCN(CCc3ccccc3)CN2C(=O)CC1c1cccs1 (stereo not drawn),42.6%
12,O=C1NC(=O)c2cccc3cccc1c23,-4.51%
13,CCCc1nc2ccccc2n1Cc1ccccc1OC,0.913%
14,CCOc1ccc(S(=O)(=O)N2CCSC2c2ccc(OC)c(OC)c2)cc1 (stereo not drawn),25.4%
15,Cc1ccc2[nH]c3nc(S)nnc3c2c1,12.4%
16,CCOC(=O)C1=C(CN2CCN(C)CC2)NC(=O)NC1c1cccc(OC)c1OC (stereo not drawn),3.75%
17,COc1cccc(C(=O)N2CCN(C(=O)CCC3CCCC3)CC2)c1,0.587%
18,O=C(CN1CCCC1)Nc1c2c(nc3ccccc13)N(c1ccccc1)CC2,0.144%
19,Cc1ccc(C(=O)NCc2nnc(SCC(=O)Nc3nccs3)n2-c2ccccc2)cc1C,-4.97%
20,Cc1cc(S(=O)(=O)N(Cc2ccccc2)Cc2ccccc2Cl)ccc1-n1cnnn1,58.7%
21,Cc1ccc(N(CC(=O)Nc2ccc(CC#N)cc2)S(=O)(=O)c2ccccc2)c(C)c1,-6.77%
22,COc1cccc(-c2[nH]c3c(C#N)cnn3c2NCCC(C)C)c1,76.4%
